This note sets out measurements from the supplement of paper PMC11732987, “Enantioselective OTUD7B fragment discovery through chemoproteomics screening and high-throughput optimisation” (Communications Chemistry, 2025).

Values without a mark were called inactive.

Experiment in all cases: log2 ratio of Biotin-Ahx-Ub-VS probe labelling (fragment/DMSO); higher = less target engagement (more negative = stronger competition), active = hit call of the paper (q ≤ 0.05, log2 ratio ≤ -1)
What all share (details): compound concentration: 200 uM; treatment time: 3 h

One assay addresses T1, USP19 (UniProt O94966).
T1 sequence (whole entry): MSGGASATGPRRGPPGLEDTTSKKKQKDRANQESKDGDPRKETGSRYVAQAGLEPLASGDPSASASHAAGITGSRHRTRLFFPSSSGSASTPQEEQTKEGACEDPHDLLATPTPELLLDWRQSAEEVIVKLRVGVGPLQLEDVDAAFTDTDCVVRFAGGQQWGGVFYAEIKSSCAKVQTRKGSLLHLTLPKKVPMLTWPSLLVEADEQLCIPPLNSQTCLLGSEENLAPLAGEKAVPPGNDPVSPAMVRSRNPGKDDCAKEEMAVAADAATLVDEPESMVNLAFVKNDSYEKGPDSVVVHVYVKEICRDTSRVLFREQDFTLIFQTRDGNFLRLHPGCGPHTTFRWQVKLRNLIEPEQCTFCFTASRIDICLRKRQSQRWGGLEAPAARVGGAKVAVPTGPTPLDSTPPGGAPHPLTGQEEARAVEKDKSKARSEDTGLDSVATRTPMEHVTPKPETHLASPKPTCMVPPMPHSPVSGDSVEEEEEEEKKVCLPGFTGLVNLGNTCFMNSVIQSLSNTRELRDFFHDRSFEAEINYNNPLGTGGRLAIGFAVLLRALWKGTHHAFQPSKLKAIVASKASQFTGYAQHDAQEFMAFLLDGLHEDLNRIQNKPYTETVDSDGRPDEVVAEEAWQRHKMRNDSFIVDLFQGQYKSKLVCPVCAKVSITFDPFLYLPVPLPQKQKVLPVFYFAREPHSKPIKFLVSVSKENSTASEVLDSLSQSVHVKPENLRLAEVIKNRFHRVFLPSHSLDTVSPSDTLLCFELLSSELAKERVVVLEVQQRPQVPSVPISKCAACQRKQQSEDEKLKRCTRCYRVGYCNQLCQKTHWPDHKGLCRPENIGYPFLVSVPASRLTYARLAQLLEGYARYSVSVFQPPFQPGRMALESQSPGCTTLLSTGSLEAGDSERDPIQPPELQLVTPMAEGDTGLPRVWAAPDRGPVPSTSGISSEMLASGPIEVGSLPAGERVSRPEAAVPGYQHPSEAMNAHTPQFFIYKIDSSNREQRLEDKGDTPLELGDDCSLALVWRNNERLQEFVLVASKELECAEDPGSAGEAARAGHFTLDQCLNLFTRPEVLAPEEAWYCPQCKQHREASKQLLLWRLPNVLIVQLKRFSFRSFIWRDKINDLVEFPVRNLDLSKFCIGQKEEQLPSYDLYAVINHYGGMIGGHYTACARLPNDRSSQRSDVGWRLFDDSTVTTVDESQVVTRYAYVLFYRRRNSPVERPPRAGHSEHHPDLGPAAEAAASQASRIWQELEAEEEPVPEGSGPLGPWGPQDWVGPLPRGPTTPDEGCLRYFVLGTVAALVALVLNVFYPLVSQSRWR
The method, boiled down:
(§1)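 Triplicate samples of HEK293T lysate, 495 µg each, received fragment at 200 µM or vehicle for 3 h, followed by Biotin-Ahx-Ub-VS (0.5 µM final) for 1 h. After NeutrAvidin enrichment of labelled DUBs and LysC/trypsin digestion, peptides were run by diaPASEF LC-MS/MS. The values are average log2 fragment/vehicle ratios from global-median-normalised Spectronaut label-free quantities, tested by unpaired t-test on proteins having ≥2 unique peptides.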

The target in another assay is T2, USP22 (UniProt Q9UPT9).
T2 sequence (whole entry): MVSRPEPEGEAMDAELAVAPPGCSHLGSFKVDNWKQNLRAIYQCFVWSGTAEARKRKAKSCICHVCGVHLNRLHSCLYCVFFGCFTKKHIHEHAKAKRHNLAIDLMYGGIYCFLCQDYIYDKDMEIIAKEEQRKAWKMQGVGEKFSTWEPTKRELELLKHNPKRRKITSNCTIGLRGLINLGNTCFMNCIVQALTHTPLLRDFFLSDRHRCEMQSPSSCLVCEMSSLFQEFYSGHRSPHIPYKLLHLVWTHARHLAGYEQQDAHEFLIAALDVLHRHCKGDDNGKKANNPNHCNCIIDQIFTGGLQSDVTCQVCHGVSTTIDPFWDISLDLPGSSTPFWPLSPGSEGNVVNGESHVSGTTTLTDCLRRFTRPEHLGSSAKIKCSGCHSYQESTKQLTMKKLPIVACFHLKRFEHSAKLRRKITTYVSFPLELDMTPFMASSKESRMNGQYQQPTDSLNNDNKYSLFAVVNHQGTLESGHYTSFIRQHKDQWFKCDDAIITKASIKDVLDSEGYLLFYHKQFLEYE
The method, boiled down:
as §1

In a further assay the target is USP24 (UniProt Q9UPU5). A digest of the protocol:
as §1

The next assay concerns the target T3, USP25 (UniProt Q9UHP3).
T3 sequence (whole entry): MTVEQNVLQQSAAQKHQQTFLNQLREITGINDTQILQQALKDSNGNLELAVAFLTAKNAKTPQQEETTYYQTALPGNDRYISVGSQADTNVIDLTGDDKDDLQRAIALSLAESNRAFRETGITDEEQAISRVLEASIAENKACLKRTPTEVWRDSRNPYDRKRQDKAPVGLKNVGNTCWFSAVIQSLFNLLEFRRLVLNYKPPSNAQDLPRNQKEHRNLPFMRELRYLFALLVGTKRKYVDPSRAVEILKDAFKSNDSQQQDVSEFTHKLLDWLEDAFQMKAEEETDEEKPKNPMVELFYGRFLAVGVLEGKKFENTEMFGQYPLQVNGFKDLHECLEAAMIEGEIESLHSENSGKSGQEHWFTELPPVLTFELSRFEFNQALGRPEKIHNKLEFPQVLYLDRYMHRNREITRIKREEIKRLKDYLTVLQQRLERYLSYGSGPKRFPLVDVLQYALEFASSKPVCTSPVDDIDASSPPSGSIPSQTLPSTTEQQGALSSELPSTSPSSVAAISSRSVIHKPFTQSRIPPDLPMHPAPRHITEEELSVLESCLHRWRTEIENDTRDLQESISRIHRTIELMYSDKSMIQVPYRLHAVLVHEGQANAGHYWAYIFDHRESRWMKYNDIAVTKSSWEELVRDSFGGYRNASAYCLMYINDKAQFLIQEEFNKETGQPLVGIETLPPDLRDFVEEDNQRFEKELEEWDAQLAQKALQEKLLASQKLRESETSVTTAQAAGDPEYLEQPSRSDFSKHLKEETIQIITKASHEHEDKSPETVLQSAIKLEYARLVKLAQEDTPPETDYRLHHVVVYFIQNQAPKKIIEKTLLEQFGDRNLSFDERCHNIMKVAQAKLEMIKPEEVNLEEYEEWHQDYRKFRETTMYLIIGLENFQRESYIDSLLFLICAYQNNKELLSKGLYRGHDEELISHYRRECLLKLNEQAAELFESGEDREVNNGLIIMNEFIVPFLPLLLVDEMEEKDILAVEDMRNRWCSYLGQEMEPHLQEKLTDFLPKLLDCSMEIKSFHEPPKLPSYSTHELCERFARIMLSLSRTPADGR
The method, boiled down: as §1

A further assay concerns the target T4, USP28 (UniProt Q96RU2).
T4 sequence (whole entry): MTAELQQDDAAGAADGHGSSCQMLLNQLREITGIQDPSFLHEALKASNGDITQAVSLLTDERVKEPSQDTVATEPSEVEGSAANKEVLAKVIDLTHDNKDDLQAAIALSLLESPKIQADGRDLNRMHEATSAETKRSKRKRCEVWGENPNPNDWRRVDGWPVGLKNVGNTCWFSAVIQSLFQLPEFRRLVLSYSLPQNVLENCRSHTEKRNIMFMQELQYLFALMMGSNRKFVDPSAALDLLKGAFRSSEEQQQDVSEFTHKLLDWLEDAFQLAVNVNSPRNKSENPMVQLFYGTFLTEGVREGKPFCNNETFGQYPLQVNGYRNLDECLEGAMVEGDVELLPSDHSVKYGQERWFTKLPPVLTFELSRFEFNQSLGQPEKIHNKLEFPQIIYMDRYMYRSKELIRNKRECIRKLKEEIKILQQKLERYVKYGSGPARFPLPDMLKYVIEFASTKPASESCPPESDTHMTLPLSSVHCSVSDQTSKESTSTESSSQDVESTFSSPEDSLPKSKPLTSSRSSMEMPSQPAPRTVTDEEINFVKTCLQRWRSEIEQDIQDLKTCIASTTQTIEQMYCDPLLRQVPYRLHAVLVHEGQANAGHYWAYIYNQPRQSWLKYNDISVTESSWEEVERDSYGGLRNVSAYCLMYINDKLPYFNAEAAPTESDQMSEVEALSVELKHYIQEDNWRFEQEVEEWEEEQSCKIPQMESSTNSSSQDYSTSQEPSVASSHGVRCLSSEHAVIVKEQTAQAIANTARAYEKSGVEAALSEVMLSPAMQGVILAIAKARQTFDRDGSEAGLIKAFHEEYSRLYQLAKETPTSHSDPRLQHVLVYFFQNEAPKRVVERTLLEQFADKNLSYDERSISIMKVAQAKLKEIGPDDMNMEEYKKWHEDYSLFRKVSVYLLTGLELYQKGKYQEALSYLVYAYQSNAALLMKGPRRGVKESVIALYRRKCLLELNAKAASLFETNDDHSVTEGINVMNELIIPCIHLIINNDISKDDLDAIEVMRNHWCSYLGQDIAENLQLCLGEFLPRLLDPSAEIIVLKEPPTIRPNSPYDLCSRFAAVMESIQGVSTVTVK
A digest of the protocol: as §1

Sequence of USP24 (Q9UPU5 whole entry): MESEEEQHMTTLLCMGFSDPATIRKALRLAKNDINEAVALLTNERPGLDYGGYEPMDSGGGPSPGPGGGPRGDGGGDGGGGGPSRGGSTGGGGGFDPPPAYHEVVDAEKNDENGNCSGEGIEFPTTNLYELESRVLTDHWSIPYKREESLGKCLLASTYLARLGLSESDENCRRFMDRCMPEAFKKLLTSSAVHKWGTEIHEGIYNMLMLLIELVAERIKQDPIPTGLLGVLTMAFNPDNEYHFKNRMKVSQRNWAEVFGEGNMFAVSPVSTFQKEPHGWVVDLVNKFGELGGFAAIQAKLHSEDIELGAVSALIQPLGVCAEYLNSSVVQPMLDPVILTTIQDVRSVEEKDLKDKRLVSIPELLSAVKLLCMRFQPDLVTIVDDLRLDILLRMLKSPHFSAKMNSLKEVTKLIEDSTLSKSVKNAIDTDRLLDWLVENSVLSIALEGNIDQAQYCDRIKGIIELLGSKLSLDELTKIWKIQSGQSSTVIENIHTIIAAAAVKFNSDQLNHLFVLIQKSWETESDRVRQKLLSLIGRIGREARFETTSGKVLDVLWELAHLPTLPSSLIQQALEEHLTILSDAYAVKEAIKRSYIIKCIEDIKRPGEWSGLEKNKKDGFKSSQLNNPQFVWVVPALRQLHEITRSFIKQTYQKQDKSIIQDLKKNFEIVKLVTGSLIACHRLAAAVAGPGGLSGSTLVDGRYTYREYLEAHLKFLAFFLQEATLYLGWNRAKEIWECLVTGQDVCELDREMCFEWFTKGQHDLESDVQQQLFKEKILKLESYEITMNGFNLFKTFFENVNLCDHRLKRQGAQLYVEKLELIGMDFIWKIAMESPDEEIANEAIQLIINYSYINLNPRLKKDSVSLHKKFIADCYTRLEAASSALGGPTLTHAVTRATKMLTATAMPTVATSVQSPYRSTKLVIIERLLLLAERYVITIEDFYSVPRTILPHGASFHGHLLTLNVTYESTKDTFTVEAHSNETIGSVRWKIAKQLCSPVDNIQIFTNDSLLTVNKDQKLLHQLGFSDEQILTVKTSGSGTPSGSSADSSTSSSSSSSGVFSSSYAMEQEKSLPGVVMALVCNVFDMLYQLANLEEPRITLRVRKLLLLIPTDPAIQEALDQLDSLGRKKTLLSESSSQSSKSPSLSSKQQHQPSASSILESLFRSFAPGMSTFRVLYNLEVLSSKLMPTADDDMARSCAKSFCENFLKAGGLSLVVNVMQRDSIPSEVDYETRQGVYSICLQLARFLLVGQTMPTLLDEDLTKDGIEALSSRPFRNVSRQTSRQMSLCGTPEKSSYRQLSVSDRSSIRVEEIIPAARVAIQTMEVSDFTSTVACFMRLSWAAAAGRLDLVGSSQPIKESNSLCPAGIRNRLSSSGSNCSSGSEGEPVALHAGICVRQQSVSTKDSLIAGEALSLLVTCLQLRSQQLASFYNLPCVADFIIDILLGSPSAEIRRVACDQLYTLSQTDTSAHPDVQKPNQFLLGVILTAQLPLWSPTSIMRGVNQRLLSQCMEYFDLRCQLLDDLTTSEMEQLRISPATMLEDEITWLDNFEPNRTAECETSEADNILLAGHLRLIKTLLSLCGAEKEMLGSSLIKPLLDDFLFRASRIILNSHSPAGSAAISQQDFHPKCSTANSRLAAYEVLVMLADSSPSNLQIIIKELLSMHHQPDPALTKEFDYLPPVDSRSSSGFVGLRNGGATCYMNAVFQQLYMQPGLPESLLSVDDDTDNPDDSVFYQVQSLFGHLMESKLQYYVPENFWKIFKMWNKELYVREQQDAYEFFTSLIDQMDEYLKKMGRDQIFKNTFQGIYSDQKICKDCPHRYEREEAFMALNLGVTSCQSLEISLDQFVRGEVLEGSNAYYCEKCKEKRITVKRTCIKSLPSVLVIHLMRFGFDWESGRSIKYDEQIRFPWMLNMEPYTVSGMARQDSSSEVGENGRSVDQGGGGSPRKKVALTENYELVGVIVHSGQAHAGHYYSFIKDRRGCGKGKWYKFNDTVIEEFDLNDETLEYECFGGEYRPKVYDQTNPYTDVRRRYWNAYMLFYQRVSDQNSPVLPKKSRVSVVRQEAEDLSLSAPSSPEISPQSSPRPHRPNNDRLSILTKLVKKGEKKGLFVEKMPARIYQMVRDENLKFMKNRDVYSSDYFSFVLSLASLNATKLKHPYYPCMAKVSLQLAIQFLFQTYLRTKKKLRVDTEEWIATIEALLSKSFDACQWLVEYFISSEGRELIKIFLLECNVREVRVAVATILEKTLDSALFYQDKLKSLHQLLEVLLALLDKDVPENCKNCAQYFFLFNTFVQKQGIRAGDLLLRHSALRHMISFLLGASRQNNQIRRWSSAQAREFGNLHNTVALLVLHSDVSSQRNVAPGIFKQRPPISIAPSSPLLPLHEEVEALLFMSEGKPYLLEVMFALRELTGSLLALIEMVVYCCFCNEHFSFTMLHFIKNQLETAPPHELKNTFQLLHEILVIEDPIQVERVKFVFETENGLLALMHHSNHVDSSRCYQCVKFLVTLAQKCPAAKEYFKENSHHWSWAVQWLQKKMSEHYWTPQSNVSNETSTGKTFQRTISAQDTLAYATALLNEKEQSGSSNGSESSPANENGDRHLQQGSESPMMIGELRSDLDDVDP

For the compound `O=C(CCl)N1CCOC(CCc2ccccc2)C1` (stereo not given), the “log2 ratio of Biotin-Ahx-Ub-VS probe labelling” value with USP19 is -0.687; with USP22, -0.0816; in the assay with USP24, -1.37 (active); in the assay with USP25 it was -0.497; with USP28 it was -0.802.
